Measured values published in PubChem BioAssay (NCATS).
Where “and” joins values, the source holds several entries; their conditions need not be identical. Equal entries are not always repeated. Results filed as inconclusive are left out. A structure can be active in one record and inactive in another. Calls of active or inactive are those of the source. Unless noted, calls follow the shape of the dose curve; as a rule, active = well fitted curve in the direction sought with a large enough effect; inconclusive = small, poorly fitted or top-dose-only effect, or another doubt; inactive = no such curve, though single readings can be large; an effect the other way counts as inactive or inconclusive.

Legend:
[1] = High-throughput drug toxicity screening in the BPDCN cell line Cal-1 (AID 1224825; call rule not given here); settings: Cal-1 BPDCN cell viability, qHTS; at 45.8 µM (top of the series) unless noted
Procedure, shortened: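 Percent activity derived from CellTiter-Glo luminescence, scaling DMSO to 100% and 9.2 uM final bortezomib to 0%. BPDCN Cal-1 cells (500/well, RPMI plus 10% FBS) incubated with compounds 48 hours at 37C before reading.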

[2] = qHTS assay for measurement of the activity of small molecule inhibitors on Zika virus induced Caspase-3 activity in human iPSC derived neural progenitor cells (hNPCs) (AID 1224857); also: nearly all actives have a fitted effect of over 65% in size; also: potency is read from the fitted curve at half-maximal effect
Procedure, shortened: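 Human iPSC-derived neural progenitor cells pretreated 1 hr with compounds, then infected with Zika virus (2 FFU/cell) for 6 hours at 37 C. Caspase-3/7 measured by Caspase-Glo luminescence; % inhibition calculated from induction scaled to uninfected (0%) and infected (100%) wells.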

[3] = qHTS assay for measurement of the activity of small molecule inhibitors on Zika virus induced Caspase-3 activity in human astrocytoma cells (AID 1224859); also: potency is read from the fitted curve at half-maximal effect
Procedure, shortened: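 SNB-19 astrocytoma cells, 250/well, pretreated 1 h with compounds, then Zika virus at 2 FFU/cell for 6 h at 37 C; Caspase-Glo 3/7 luminescence after 30 min; percent inhibition normalised to uninfected and infected controls.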

[4] = qHTS Screen of the MIPE 4.0 Collection Against Ewings Sarcoma (TC71) (AID 1259253); also: nearly all actives have a fitted effect of over 40% in size; also: potency is read from the fitted curve at half-maximal effect
Procedure, shortened: (§1)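 After a 4 h attachment period in RPMI/5% FBS, cells were pin-dosed with test compounds; DMSO served as negative and 9.2 uM bortezomib (final) as positive control. Luminescent CellTiter-Glo signal at 48 h defined viability.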

[5] = qHTS Screen of the MIPE 4.0 Collection Against Ewings Sarcoma (EW8) (AID 1259255); also: nearly all actives have a fitted effect of over 35% in size; also: potency is read from the fitted curve at half-maximal effect
Procedure, shortened: as §1

[6] = qHTS assay to identify small molecule inhibitors of chordoma cells - UCH-1 (AID 1259355); also: nearly all actives have a fitted effect of over 55% in size; also: potency is read from the fitted curve at half-maximal effect
Procedure, shortened: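 800 cells/well, overnight attach; compounds pinned at 15 concs, then auranofin/camptothecin/doxorubicin/rubitecan/topotecan combo added; 48hr 37 C, 5% CO2; CellTiter-Glo, 30min RT, luminescence.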

[7] = qHTS assay to identify small molecule inhibitors of chordoma cells - UCH-2 (AID 1259356)
[8] = P-glycoprotein substrates identified in KB-3-1 adenocarcinoma cell line, qHTS therapeutic library screen (AID 1346986); settings: outcome: dose series up to 44.5 µM unless noted; also: nearly all actives have a fitted effect of over 60% in size
Procedure, shortened: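 Dose-response cytotoxicity, KB-3-1 vs P-gp-high KB-8-5-11, no colchicine in assay medium. Read: CellTiter-Glo at 72 h.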

[9] = Natriuretic polypeptide receptor (hNpr1) antagonism - Pilot counterscreen GloSensor control cell line (AID 1347045; calls by dose curve; also: potency is read from the fitted curve at half-maximal effect)
Procedure, shortened: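 The SNP-driven cGMP luminescence signal (50 uM, 20 min, room temperature) was measured in GloSensor HEK293 control cells. Compounds were tested as a LOPAC titration series and preincubated for 30-50 min.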

[10] = molecular target: Atrial natriuretic peptide receptor 1 (Homo sapiens) (UniProt P16066); test: Natriuretic polypeptide receptor (hNpr1) antagonism - Pilot screen (AID 1347049; calls by dose curve;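 also: HEK293 cells with hNpr1 and GloSensor cGMP luciferase stimulated by 0.1 nM hNppA; agonist-evoked cGMP luminescence read 20 min after hNppA addition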; also: potency is read from the fitted curve at half-maximal effect)
Procedure, shortened: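 Receptor antagonism read as cGMP-dependent luminescence in hNpr1/pGS-40F HEK293 cells: pre-read after 30 min compound exposure, post-read 20 min after hNppA agonist at 0.1 nM final, all at room temperature, protected from light; A-71915 titration as control.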

[11] = molecular target: Atrial natriuretic peptide receptor 2 (Homo sapiens) (UniProt P20594); test: Natriuretic polypeptide receptor (hNpr2) antagonism - Pilot subtype selectivity assay (AID 1347050; calls by dose curve; also: potency is read from the fitted curve at half-maximal effect)
Procedure, shortened: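 Antagonist mode: compounds (LOPAC1280, seven 1:5 dilutions) added 30 min before 1 nM hNppC stimulation of hNpr2-HEK293 cGMP-sensor cells; luminescence read before and 20 min after agonist at ambient temperature.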

[12] = qHTS Screen of the MIPE 4.0 Collection Against Ewings Sarcoma (TC32) (AID 1259256); also: nearly all actives have a fitted effect of over 45% in size; also: potency is read from the fitted curve at half-maximal effect
Procedure, shortened: as §1

[13] = qHTS Screen of the MIPE 4.0 Collection Against Ewings Sarcoma (RDES) (AID 1259252); also: nearly all actives have a fitted effect of over 35% in size; also: potency is read from the fitted curve at half-maximal effect
Procedure, shortened: as §1

[14] = P-glycoprotein substrates identified in KB-8-5-11 adenocarcinoma cell line, qHTS therapeutic library screen (AID 1346987); settings: outcome: dose series up to 44.5 µM unless noted; also: nearly all actives have a fitted effect of over 65% in size; also: potency is read from the fitted curve at half-maximal effect
Procedure, shortened: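 Human cervical adenocarcinoma KB-8-5-11 cells, selected in colchicine to over-express P-gp and assayed without it, were exposed for 72 h to titrated compounds. An ATP-based luminescent viability signal gave AC50.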

Sequence of Atrial natriuretic peptide receptor 2 (Homo sapiens) (P20594 whole entry, looked up): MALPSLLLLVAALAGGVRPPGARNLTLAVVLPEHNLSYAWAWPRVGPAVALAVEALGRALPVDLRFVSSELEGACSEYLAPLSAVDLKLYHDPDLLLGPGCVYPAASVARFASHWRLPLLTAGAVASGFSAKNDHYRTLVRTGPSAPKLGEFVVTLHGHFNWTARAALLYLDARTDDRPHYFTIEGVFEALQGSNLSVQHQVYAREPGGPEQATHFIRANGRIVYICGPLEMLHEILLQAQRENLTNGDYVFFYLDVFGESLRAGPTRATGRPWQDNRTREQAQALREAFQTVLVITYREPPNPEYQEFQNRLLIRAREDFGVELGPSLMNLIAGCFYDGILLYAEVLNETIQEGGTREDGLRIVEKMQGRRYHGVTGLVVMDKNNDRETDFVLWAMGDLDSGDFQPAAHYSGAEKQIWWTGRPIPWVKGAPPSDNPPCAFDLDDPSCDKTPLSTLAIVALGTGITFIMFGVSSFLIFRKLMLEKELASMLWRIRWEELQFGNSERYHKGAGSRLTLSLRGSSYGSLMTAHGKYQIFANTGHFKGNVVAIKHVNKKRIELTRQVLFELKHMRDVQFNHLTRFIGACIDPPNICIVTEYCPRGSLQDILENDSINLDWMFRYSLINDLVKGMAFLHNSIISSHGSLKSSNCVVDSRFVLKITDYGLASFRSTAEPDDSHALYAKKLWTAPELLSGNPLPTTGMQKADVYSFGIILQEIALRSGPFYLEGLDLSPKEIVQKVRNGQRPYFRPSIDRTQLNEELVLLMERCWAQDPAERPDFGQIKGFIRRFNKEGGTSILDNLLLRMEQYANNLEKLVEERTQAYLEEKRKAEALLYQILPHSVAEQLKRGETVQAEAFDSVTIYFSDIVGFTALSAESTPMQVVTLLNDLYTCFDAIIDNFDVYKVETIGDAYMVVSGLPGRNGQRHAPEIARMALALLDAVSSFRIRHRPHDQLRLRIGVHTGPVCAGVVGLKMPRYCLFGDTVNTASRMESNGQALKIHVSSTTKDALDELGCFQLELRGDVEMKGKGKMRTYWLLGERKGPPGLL
Sequence of Atrial natriuretic peptide receptor 1 (Homo sapiens) (P16066 whole entry, looked up): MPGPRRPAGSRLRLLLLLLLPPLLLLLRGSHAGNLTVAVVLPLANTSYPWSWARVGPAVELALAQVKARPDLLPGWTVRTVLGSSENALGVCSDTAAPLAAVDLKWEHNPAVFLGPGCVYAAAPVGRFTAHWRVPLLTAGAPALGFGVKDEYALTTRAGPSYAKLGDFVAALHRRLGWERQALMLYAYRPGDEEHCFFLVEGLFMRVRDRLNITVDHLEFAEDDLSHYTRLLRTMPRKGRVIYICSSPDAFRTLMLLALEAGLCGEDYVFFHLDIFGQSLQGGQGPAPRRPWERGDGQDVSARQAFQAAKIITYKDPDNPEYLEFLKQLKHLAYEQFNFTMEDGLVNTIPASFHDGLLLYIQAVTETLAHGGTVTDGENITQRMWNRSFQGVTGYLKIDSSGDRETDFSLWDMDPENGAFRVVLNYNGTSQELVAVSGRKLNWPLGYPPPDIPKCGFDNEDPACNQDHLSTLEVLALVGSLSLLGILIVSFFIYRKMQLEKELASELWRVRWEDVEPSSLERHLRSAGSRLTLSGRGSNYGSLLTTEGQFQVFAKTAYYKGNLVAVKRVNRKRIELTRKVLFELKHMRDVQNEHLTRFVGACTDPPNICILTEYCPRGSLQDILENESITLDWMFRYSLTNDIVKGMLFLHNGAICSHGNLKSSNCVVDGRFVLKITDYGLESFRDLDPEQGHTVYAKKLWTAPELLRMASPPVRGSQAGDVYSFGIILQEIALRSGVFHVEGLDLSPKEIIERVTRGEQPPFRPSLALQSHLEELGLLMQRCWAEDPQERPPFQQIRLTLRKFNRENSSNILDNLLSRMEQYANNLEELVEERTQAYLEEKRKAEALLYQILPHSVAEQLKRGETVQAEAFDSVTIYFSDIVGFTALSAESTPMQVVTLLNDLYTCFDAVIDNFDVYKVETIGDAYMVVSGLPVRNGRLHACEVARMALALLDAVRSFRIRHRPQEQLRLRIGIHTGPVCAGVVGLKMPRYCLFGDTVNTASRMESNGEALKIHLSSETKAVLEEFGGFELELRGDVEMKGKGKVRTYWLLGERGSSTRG

Nc1c2c(nc3ccccc13)CCCC2
active: Potency [4] 18.7 µM | Potency [5] 18.7 µM
inactive: Potency [2] | Potency [3] | Potency [6] | outcome [7] | outcome [8] | Potency [9] | Potency [10] | Potency [11]
101%: viability (% of control) [1]

C[C@@H]1CC(=O)NN=C1c1ccc(NN=C(C#N)C#N)cc1
active: Potency [4] 29.6 µM | Potency [5] 20.9 µM | Potency [12] 20.9 µM
inactive: Potency [2] | Potency [3] | Potency [6] | outcome [7]
5.81%: viability (% of control) [1]

Nc1nc2c(ncn2COC(CO)CO)c(=O)[nH]1
active: Potency [13] 26.4 µM | Potency [4] 23.5 µM
3.13%: viability (% of control) [1]
inactive and 16.6 µM (active): Potency [14]
inactive: Potency [2] | Potency [3] | Potency [6] | outcome [7] | Potency [9] | Potency [10] | Potency [11]

O=C(Nc1ccc([N+](=O)[O-])cc1Cl)c1cc(Cl)ccc1O
20.3%: viability (% of control) [1]
active: Potency [3] 2.82 µM and 1.18 µM and 1 µM | Potency [4] 1.32 µM | Potency [5] 16.6 µM | Potency [12] 1.32 µM | Potency [6] 3.98 µM | Potency [9] 0.464 µM | Potency [10] 0.953 µM | Potency [11] 1.31 µM
inactive and 1.05 µM (active): Potency [2]

CCCCc1oc2ccccc2c1C(=O)c1cc(I)c(OCCN(CC)CC)c(I)c1
inactive: Potency [2] | Potency [3] | outcome [7] | Potency [9] | Potency [10] | Potency [11]
active: Potency [13] 8.33 µM | Potency [4] 8.33 µM | Potency [5] 9.35 µM
8.13%: viability (% of control) [1]

CCN1CCCC1CNC(=O)c1cc(S(=O)(=O)CC)c(N)cc1OC (stereo not given)
active: Potency [5] 20.9 µM
55.1%: viability (% of control) [1]
inactive: Potency [2] | Potency [3] | Potency [13] | Potency [4] | Potency [9] | Potency [10] | Potency [11]

CCCNCC(O)COc1ccccc1C(=O)CCc1ccccc1 (stereo not given)
1.7%: viability (% of control) [1]
active: Potency [4] 14.8 µM | Potency [5] 20.9 µM
inactive: Potency [2] | Potency [3] | Potency [6] | outcome [7] | Potency [9] | Potency [10] | Potency [11]

COc1cc2c(c(OC)c1OC)-c1ccc(OC)c(=O)cc1[C@@H](NC(C)=O)CC2
11.2%: viability (% of control) [1]
inactive: Potency [2] | Potency [3] | Potency [4] | Potency [5] | outcome [7] | Potency [9] | Potency [10]

COc1ccc2[nH]cc(CCNC(C)=O)c2c1
65.3%: viability (% of control) [1]
active: Potency [4] 1.05 µM | Potency [5] 2.96 µM
inactive: Potency [2] | Potency [3] | outcome [7] | Potency [14] | Potency [9] | Potency [10] | Potency [11]

COc1ccccc1N1CCN(CC(O)COc2cccc3ccccc23)CC1 (stereo not given)
active: Potency [4] 16.6 µM
112%: viability (% of control) [1]
inactive: Potency [2] | Potency [3] | Potency [5] | outcome [7] | Potency [9] | Potency [10] | Potency [11]

CC(COc1ccccc1)N(CCCl)Cc1ccccc1 (stereo not given)
inactive: Potency [2] | Potency [3] | Potency [13] | Potency [4] | Potency [5] | Potency [6] | outcome [7] | Potency [9] | Potency [10] | Potency [11]
45%: viability (% of control) [1]

COc1ccccc1OCC(O)CN1CCN(CC(=O)Nc2c(C)cccc2C)CC1 (stereo not given)
inactive: Potency [2] | Potency [3] | Potency [13] | Potency [4] | Potency [5] | Potency [12] | Potency [6] | outcome [7] | Potency [14] | Potency [9] | Potency [10] | Potency [11]
18.6%: viability (% of control) [1]

CC[C@@]1(O)C(=O)OCc2c1cc1n(c2=O)Cc2cc3c(CN(C)C)c(O)ccc3nc2-1
inactive: Potency [2] | Potency [3]
3.81%: viability (% of control) [1]
active: Potency [13] 0.0332 µM | Potency [4] 0.0372 µM | Potency [5] 0.0332 µM

Cc1cn([C@H]2C=C[C@@H](CO)O2)c(=O)[nH]c1=O
inactive: Potency [2] | Potency [3] | Potency [4] | Potency [5] | Potency [12] | Potency [6] | outcome [7] | outcome [8] inactive [at 93.4 µM] | Potency [9] | Potency [10] | Potency [11]
100% [at 92.2 µM]: viability (% of control) [1]

O=C1c2c(O)ccc(O)c2C(=O)c2c(NCCNCCO)ccc(NCCNCCO)c21
inactive: Potency [2] | Potency [3] | Potency [12]
2.98%: viability (% of control) [1]
active: Potency [13] 0.166 µM | Potency [4] 0.0935 µM | Potency [5] 0.059 µM | Potency [14] 5.26 µM | Potency [9] 10.4 µM

C[C@](N)(Cc1ccc(O)c(O)c1)C(=O)O
66%: viability (% of control) [1]
inactive: Potency [2] | Potency [3] | Potency [13] | Potency [4] | Potency [5] | Potency [12] | Potency [6] | outcome [7] | Potency [14] | Potency [9] | Potency [10] | Potency [11]
